# The whole screen tested about 52,000 compounds, of which about 4,300 (8.3%) were called active. Cut-off read from the data, not from the text of the source: active = survival mostly below about 52% (no sharp cut-off); inactive = mostly above about 56%. Many of the other results were omitted from the sample, so actives are more common in it than they were.
# Test system: DeltatarO mutant
# Assay: growth inhibition of S. aureus wild type versus tarO mutant, primary screen, teichoic acid synthesis inhibitors, RN4220, OD600 (AID 463173)
# Details: OD600, 18 h, stronger effect = lower value, screened at 18.75 µg/mL (by protocol)
row,SMILES,survival
1,Cc1cccc(C)c1OCCSc1nc2ccccc2n1CC(=O)O,83% (inactive)
2,Cc1cccc(NC(=O)Cn2nc(-c3ccc(Cl)cc3)c3ccccc3c2=O)c1,142% (inactive)
3,Cc1cc(-n2c(SCC(=O)NCc3ccccc3)nc3ccsc3c2=O)ccc1Cl,87% (inactive)
4,COc1ccccc1OCCn1c(C(C)Oc2ccccc2)nc2ccccc21 (centres undefined),66% (inactive)
5,Cc1cccc(NC(=O)CSc2nnc3[nH]c(=O)cc(-c4ccccc4)n23)c1C,116% (inactive)
6,Cc1ccc(NC(=O)c2c(NC(=O)c3ccccc3)sc3c2CCC3)cc1,76% (inactive)
7,Cc1cccc(-n2ncc3c(N4CCCCCC4)ncnc32)c1,92% (inactive)
8,COc1cccc(OC)c1C(=O)NCCc1sc(-c2cccc(F)c2)nc1C,69% (inactive)
9,CCOc1ccc(CN2CCN(Cc3ccc4c(c3)c3ccccc3n4CC)CC2)cc1,0% (active)
10,CCc1cc(C(=O)NCc2ccc(F)cc2)no1,53% (inactive)
11,CCc1ccc(CNC(=O)c2cc(-c3ccc(Br)s3)nc3ccccc23)cc1,60% (active)
12,CCc1ccc(NC(=O)CN2CCN(Cc3ccccc3)S2(=O)=O)cc1,68% (inactive)
13,NC(=O)CSc1nc2c(oc3ccccc32)c(=O)n1-c1ccccc1F,59% (inactive)
14,Cc1ccc(NC(=O)CSc2nc(=O)n(Cc3cccnc3)c3c2CCC3)cc1F,67% (inactive)
15,Cc1ccccc1Cn1c(CN2CCC(C(=O)NCCN(C)C)CC2)cc2ccccc21,112% (inactive)
16,Cc1ccc(C(=O)Nc2cccc(OCc3cc(=O)n4c5c(sc4n3)CCCC5)c2)cc1,118% (inactive)
17,COc1ccc(-c2onc(C)c2C)cc1S(=O)(=O)N1CCN(c2cc(C)ccc2C)CC1,81% (inactive)
18,Cc1ccccc1-c1nnc(CN2CCN(c3cc(Cl)ccc3C)CC2)o1,74% (inactive)
19,Cc1c(Cl)cccc1NC(=O)CCS(=O)(=O)c1cccc2nsnc12,78% (inactive)
20,Cc1ccc(NC(=O)c2c(NC(=O)C(F)(F)F)sc3c2CCCCC3)cc1,-5% (active)
21,CCOC(=O)N1CCc2c(sc3c2c(=O)n(-c2ccc(Cl)cc2)c(=O)n3CC(C)C)C1,94% (inactive)
22,Cc1ccc(Cn2c(SCC(=O)NCc3ccccc3)nc3ccsc3c2=O)cc1,92% (inactive)
23,CC(=O)Nc1cccc(NC(=O)CSc2ccc(-c3sc(-c4ccccc4)nc3C)nn2)c1,-14% (active)
24,CCN(C(=O)CSc1nc2ccccc2nc1Cc1ccc(F)cc1)c1cccc(C)c1,86% (inactive)

row,SMILES,survival
1,COc1ccc(CCNC(=O)CCS(=O)(=O)c2cc(Br)cc3c2N(C(C)=O)CC3)cc1OC,53% (inactive)
2,CC(=O)N1CCCc2cc(S(=O)(=O)N3CCC(C(=O)N(Cc4ccccc4)C(C)C)CC3)ccc21,76% (inactive)
3,COc1cc(Nc2ncc3c(n2)CCN(Cc2cc(F)cc(F)c2)C3)cc(OC)c1,67% (inactive)
4,Cc1ccc(S(=O)(=O)N2CCC(C(=O)NCc3ccccc3Cl)CC2)cc1,74% (inactive)
5,COc1ccc(NC(=O)c2cc(C3CC3)nc3c2c(C)nn3-c2ccc(C)cc2)cc1OC,144% (inactive)
6,CCC1CC(/C(C)=N/NC(N)=O)OC1=O (centres undefined),71% (inactive)
7,Cc1oc(-c2ccc(Cl)cc2)nc1CN1CCCC(C(=O)NCCc2ccc(Cl)cc2)C1 (centres undefined),54% (inactive)
8,Cc1ccc(-n2nnnc2CNC(=O)C(C)C)cc1C,105% (inactive)
9,Cc1ccc(C2c3c(-c4ccccc4O)n[nH]c3C(=O)N2CCCO)cc1 (centres undefined),58% (inactive)
10,O=C(NCCc1nc2ccccc2n1CCOc1ccc(Cl)cc1)C1CCCCC1,36% (active)
11,CCOC(=O)c1c(C)oc2c1c(O)c(N=O)c1ccccc12,18% (active)
12,CCC(Sc1nc2nccnc2c(=O)n1Cc1ccc(Cl)cc1)C(=O)NC1CCCCC1 (centres undefined),19% (active)
13,CCSc1ccccc1C(=O)N1CCN(c2nc3ccccc3s2)CC1,92% (inactive)
14,Cc1ccccc1CN1C(=O)c2ccccc2Sc2ccc(C(=O)NCc3cccs3)cc21,93% (inactive)
15,Cn1c(=O)c2c(nc(N3CCOCC3)n2Cc2ccc(Br)cc2)n(C)c1=O,43% (active)
16,COc1ccc(-c2nc3sc(CCNC(=O)c4cc(Cl)ccc4OC)c(C)n3n2)cc1,73% (inactive)
17,Cc1c(Cl)cccc1-c1ccc(CNc2ccc3[nH]c(=O)[nH]c3c2)o1,51% (inactive)
18,Cc1c(Cl)cccc1NC(=O)CN1C(=O)COc2ccc(S(=O)(=O)N3CCOCC3)cc21,88% (inactive)
19,CCC(Oc1ccccc1)C(=O)Nc1nnc(S(=O)(=O)N2CCCC2)s1 (centres undefined),103% (inactive)
20,CC1=C(c2ccc(C)c(C)c2)S(=O)(=O)N=C1N1CCC(C(=O)N2CCC(C)CC2)CC1,72% (inactive)
21,COc1cc(C(=O)Nc2c(C(=O)Nc3ccccc3F)oc3ccccc23)cc(OC)c1OC,52% (inactive)
22,Cc1cc2oc(C(=O)N(Cc3ccc(N(C)C)cc3)Cc3ccco3)c(C)c2cc1Cl,84% (inactive)
23,Cc1cc(/C=C(\C#N)C(=O)N2CCc3ccccc3C2)c(C)n1C,87% (inactive)
24,CCc1ccc(CNCc2c(C(=O)O)n(Cc3ccc(C)cc3)c3cc(C)ccc23)cc1,14% (active)

row,SMILES,survival
1,Cc1cccc(C)c1NC(=O)CSc1ncc2c(n1)-c1ccc(Cl)cc1N(Cc1ccccc1)S2(=O)=O,0% (active)
2,CCCOc1ccccc1-c1nc(SCC(=O)c2ccccc2)n[nH]1,109% (inactive)
3,Cc1ccc(SCCNC(=O)CN(c2cccc(C)c2C)S(C)(=O)=O)cc1,57% (inactive)
4,COc1cccc(-c2[nH]c3c(c2-c2c(-n4cccc4)n(C)c(=O)[nH]c2=O)c(=O)[nH]c(=O)n3C)c1,63% (active)
5,O=C(Cn1c(=O)n(-c2ccccc2Cl)c(=O)c2sc3ccccc3c21)NC1CCCCC1,109% (inactive)
6,CC1CCCCN1Cc1c(O)ccc2c(=O)c(-c3ccccc3Cl)c(C(F)(F)F)oc12 (centres undefined),55% (inactive)
7,COCCCNC(=O)c1nn(C)c2c1CS(=O)(=O)c1ccccc1-2,99% (inactive)
8,O=C(c1cc2c(=O)[nH]c3ccccc3c2s1)N1CCN(c2ccc(F)cc2)CC1,51% (inactive)
9,Cc1cc(C)cc(NC(=O)CSc2nc(=O)[nH]c3c2CCC3)c1,112% (inactive)
10,Cc1nn(C(=O)c2ccc(Br)cc2)c(C)c1S(=O)(=O)N1CCOCC1,79% (inactive)
11,Cc1ccc(-n2c(SCC(=O)c3ccccc3)nc3c([nH]c4ccccc43)c2=O)cc1,-5% (active)
12,Cc1ccc(-c2cnc(NCc3ccc(C(F)(F)F)cc3)n2C)cc1,-5% (active)
13,Cc1ccc(NC(=O)c2sc3ncnc(N(C)C4CCCCC4)c3c2C)cc1,144% (inactive)
14,COc1ccc(OC)c(NC(=O)Cc2c(C)n(C(=O)c3ccc(Cl)cc3)c3ccc(OC)cc23)c1,74% (inactive)
15,Cc1nn(-c2ccccc2)c2sc(C(=O)N3CCOCC3)cc12,89% (inactive)
16,COc1ccccc1OCc1nc(C#N)c(NCc2ccc(C)cc2)o1,83% (inactive)
17,CCc1cccc(NC(=O)Cn2nc(-c3cc(C)ccc3C)ccc2=O)c1,34% (active)
18,O=C(Nc1ccc(Cl)cc1)C1CCN(c2nc3ccccc3nc2C(F)(F)F)CC1,25% (active)
19,Cc1ccc(Cl)cc1NC(c1ccc(F)cc1)c1nnc(-c2ccccc2)o1 (centres undefined),86% (inactive)
20,Cc1ccccc1NS(=O)(=O)c1nnc(NC(=O)c2ccccc2C)s1,76% (inactive)
21,COc1ccc(/C=C/C(=O)N2CCC(c3nc4ccccc4o3)CC2)cc1OC,86% (inactive)
22,Cc1ccc2nc(-c3ccccn3)c(Nc3ccc(F)cc3)n2c1,10% (active)
23,Cn1cnc2c(=O)oc3ccc(S(=O)(=O)N4CCN(c5cccc(Cl)c5)CC4)cc3c21,-5% (active)
24,Cc1cc(C(=O)Nc2cccc(OC(C)C)c2)c(C)o1,105% (inactive)

row,SMILES,survival
1,CCc1ccc(NC(=O)C(CC)n2c(=O)c(-c3ccccc3NC(C)=O)nc3ccccc32)cc1 (centres undefined),65% (inactive)
2,CCOc1cc(C2NC(=O)c3c(sc4c3CCN(C)C4)N2)ccc1OC(=O)c1ccc(F)cc1 (centres undefined),56% (inactive)
3,O=C(c1cn(CCOc2ccccc2F)c2ccccc12)C1CCCCC1,-2% (active)
4,c1ccc2c(c1)nc1n2CCC1,96% (inactive)
5,COc1ccc(-n2nc(C(=O)NCCc3ccc(OC)c(OC)c3)c3c4ccccc4n(C)c3c2=O)cc1Cl,95% (inactive)
6,Cc1cccc(OC(=O)c2cc(-c3ccc(Cl)cc3)on2)c1C,106% (inactive)
7,Oc1ccccc1-c1nnc(SCc2ccccc2)o1,86% (inactive)
8,O=C(CCN1N=C(c2ccccc2)CCC1=O)NCCc1ccc(Cl)cc1,122% (inactive)
9,CC(=O)Nc1nonc1-c1nnc(SCC(=O)Nc2ccc(C)cc2)n1-c1ccccc1,53% (inactive)
10,Cc1ccc(Cl)cc1-n1nnc(-c2nc(-c3ccc4c(c3)OCO4)no2)c1C,122% (inactive)
11,COc1ccc(NC(=O)Cn2c(=O)n(Cc3nc(C)no3)c(=O)c3cc4c(cc32)OCO4)cc1,99% (inactive)
12,Cc1ccccc1CNC(=O)c1oc2c(c1C)-c1nn(Cc3ccc(Cl)cc3)cc1CC2,73% (inactive)
13,COc1ccc(-c2nn(-c3ccccc3)cc2C(=O)Nc2ccccc2OC)cc1,-2% (active)
14,Cc1ccc(-n2c(C)cc(/C=C3\SC(=O)NC3=O)c2C)cc1,95% (inactive)
15,NC(=O)CSc1ncnc2c1cnn2-c1ccccc1,82% (inactive)
16,Cc1cccc(CNC(=O)CCCn2c(=O)c3cccn3c3ccc(F)cc32)c1,79% (inactive)
17,COc1ccc(N(C)C(=O)c2oc(=O)c3ccccc3c2-c2ccc(C)cc2)c(OC)c1,97% (inactive)
18,CCc1ccc(CNC(=O)c2cc3c(s2)-c2ccccc2OC3)cc1,61% (inactive)
19,O=C(Nc1cc(C(F)(F)F)ccc1Cl)c1ccc2c(c1)CCN2S(=O)(=O)c1ccccc1,48% (inactive)
20,CCOc1ccc(N2CC(c3nc4ccccc4n3CC(C)C)CC2=O)cc1 (centres undefined),56% (inactive)
21,Cc1ccc(CNC(=O)CCc2nc3cccnc3n2Cc2ccccc2)cc1,74% (inactive)
22,Cc1cccc(OC(=O)c2cc(-c3ccc(C)c(C)c3)on2)c1,-2% (active)

# Source: PubChem BioAssay AID463173 (ICCB-Longwood Screening Facility, Harvard Medical School, 2010)
